ST2 inh = blocks human ST2 binding to IL-33; Q01638; AlphaLISA ST2-Fc/biotin-IL-33 interaction, 1 h; inhibition, % for hits at 17 µM; actives 2.3% (n = 78,000); AID 1259354; in the data active = inhibition above about 30%
Target sequence (Q01638 whole entry, looked up): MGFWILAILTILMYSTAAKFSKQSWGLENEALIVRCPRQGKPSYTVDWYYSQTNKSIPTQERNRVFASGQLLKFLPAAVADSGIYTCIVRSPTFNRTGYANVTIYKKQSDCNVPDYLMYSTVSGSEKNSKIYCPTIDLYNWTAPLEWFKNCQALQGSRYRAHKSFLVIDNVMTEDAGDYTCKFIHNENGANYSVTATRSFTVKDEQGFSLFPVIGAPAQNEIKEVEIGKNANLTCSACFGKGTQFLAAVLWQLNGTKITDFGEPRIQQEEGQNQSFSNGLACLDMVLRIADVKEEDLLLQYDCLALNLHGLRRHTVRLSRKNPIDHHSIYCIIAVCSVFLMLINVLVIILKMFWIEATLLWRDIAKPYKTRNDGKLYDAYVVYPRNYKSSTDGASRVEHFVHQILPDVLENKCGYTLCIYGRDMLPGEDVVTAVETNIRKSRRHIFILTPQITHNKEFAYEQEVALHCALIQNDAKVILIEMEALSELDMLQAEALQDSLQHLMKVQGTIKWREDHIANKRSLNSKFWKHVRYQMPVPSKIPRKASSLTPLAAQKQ
Of the large screens only hits and unclear results are named; the others gave an inactive call; ! = repeats disagree. This excerpt belongs to a sample that is enriched for hits.

OC(COCc1ccc2c(c1)OCO2)CN1CCN(c2cccc(Cl)c2)CC1 (stereo not given)	none
Cc1ccc([N+](=O)[O-])cc1N=Cc1nc(-c2ccccc2)oc1O	none
Cn1c(=O)cc2c3c(c(Br)ccc31)C(=O)c1ccccc1-2	none
COc1cc([N+](=O)[O-])ccc1NC(=O)c1cc(Cl)ccc1Cl	none
CC(C)Oc1ccc(C(O)=C2C(=O)C(=O)N(c3ccccn3)C2c2cccs2)cc1 (stereo not given)	none
CC(=NC1CC1)c1c(C)[nH]n(-c2ccc([N+](=O)[O-])cc2)c1=O	none
O=C(CCS(=O)(=O)c1cccc2nonc12)Nc1ccc(F)cc1	none
Cc1cc(C)c2[nH]c3nc(SC(C)C)nnc3c2c1	none
COc1ccc(-c2nc3s/c(=C\c4ccc(N(C)C)cc4)c(=O)n3n2)cc1	none
O=c1c2c(-c3ccc(Br)cc3)csc2ncn1-c1ccccc1	none
N#Cc1c(-c2ccccc2)cc(-c2cccs2)nc1Br	none
CCOc1ccc(CN(C(=O)c2cccc(-n3cnnc3)c2)C2CC2)cc1	none
CCOC(=O)C1=C(C)NC2=C(C(=O)c3ccccc32)C1c1ccc(C)cc1 (stereo not given)	none
COc1cc(NS(=O)(=O)c2ccc(NC(=O)c3cccc([N+](=O)[O-])c3)cc2)nc(OC)n1	none
CC1=C[C@@H](CNC(=O)c2ccc(C#N)cc2)[C@H](C(C)C)C[C@H]1CC(=O)NCCN(C)C	ST2 inh 31%
CCOC1=CC(c2ccc(F)cc2)Oc2ccccc21 (stereo not given)	none
Cc1ccc(Nc2cc(C)nc(N3CCN(S(=O)(=O)c4cc(C(C)C)ccc4C)CC3)n2)cc1	ST2 inh 30.0%
CN(C)c1ncc(-c2nccn2CCc2ccccc2Cl)cn1	none
Cc1cc(Cl)ccc1-c1ccc(C=O)o1	none
Cc1ccc(N2C(=O)CC(Sc3nnc(N)s3)C2=O)cc1 (stereo not given)	none
COc1ccc(S(=O)(=O)N2CCCC2)cc1	none
CC(C)Nc1ccc(-c2cc(N)nc3[nH]ccc23)nn1	none
O=C1NC(/C=C\c2ccc3c(c2)OCO3)Nc2sc3c(c21)CCCC3 (stereo not given)	none
O=S(=O)(c1ccc(Cl)cc1)N(CCCN1CCOCC1)Cc1cccs1	none
COc1ccc(-c2nc3cnccn3c2NC2CCCC2)cc1	none
COc1ccc(N(C(F)F)S(=O)(=O)c2ccc(C)cc2)cc1	none
COCCN1C(=O)N(C(C)C)C(=O)C12CCN(Cc1ccc(OC)cc1)CC2	none
Cc1ccc(NC(=O)C(c2ccccc2)c2ccccc2)c([N+](=O)[O-])c1	ST2 inh 41.0%
Cc1cccn2c(=O)c3cc(C(=O)NCc4cccnc4)c(=N)n(CCOCCO)c3nc12	none
O=C(O)c1cccc2c1NC(c1ccc(F)cc1)C1CC=CC21 (stereo not given)	ST2 inh 50%
COc1ccc2nc(NC(=O)/C=C/c3ccc([N+](=O)[O-])cc3)sc2c1	ST2 inh 31%
O=C(NCCc1ccc(F)cc1)C1CCCN(C2CCN(C(=O)C3CC3)CC2)C1 (stereo not given)	none
Cc1ccc(NC(=O)COc2c(C)ccc(C)c2C)c([N+](=O)[O-])c1	ST2 inh 33.0%
CC1=C(C(=O)Nc2cccnc2)C(c2ccncc2)n2nc(SCc3ccccc3)nc2N1 (stereo not given)	none
CN(C)CCN(C)Cc1ccc([N+](=O)[O-])cc1	none
CCOC(=O)C1=C(c2ccccc2)OC(N)=C(C#N)C1c1ccsc1 (stereo not given)	none
CCCCC(=O)Nc1nnc(N=Cc2ccccc2Cl)s1	none
Cc1cc(N(C)C)nc(Nc2ccc(NC(=O)c3ccccc3C)cc2)n1	ST2 inh 31%
COCCO[C@H]1[C@H](NC(=O)C(C)C)c2ccccc2C12CCN(C(=O)C1=CCCCC1)CC2	none
COc1ccc(-c2csc(/C(C#N)=C\c3ccc(OC)o3)n2)cc1	ST2 inh 49%
COc1cc(NC(=O)C(C(C)C)N2C(=O)c3ccccc3C2=O)c(OC)cc1Cl (stereo not given)	ST2 inh 41.0%
COc1ccc(OC)c(C(C)NC(=O)CC(C)c2ccccc2)c1 (stereo not given)	none
Cc1ccc([C@@H]2Nc3c(F)cccc3[C@@H]3C=CC[C@@H]32)cc1	none
N#Cc1ccc([N+](=O)[O-])cc1C#N	none
CC(NC(=O)c1cccc(Cn2cccn2)c1)c1cccs1 (stereo not given)	none
Cc1ccc(O)c(NC(=O)c2noc3c2CC(C)CC3)c1 (stereo not given)	none
CCCc1nc2oc3c(-c4ccccc4)c(C(=O)O)c(C)nc3c2c2c1COC(C)(C)C2	none
CCN(CC)CCNC(=O)c1ccc(N=Cc2cc(Cl)cc(Cl)c2O)cc1	none
CC1(C)CC(NC(=O)CC2CCCCC2)CC(C)(C)N1	ST2 inh 34.0%
O=C1CCc2cc(S(=O)(=O)NC3CCCC3)ccc2N1	none
CCOc1ccc(N2C(=O)/C(=C\c3ccccc3OC)N=C2c2ccc(OC)c(OC)c2)cc1	ST2 inh 39.0%
CNC(=O)c1cc(S(=O)(=O)N2C[C@@H]3[C@H](C2)[C@H]2CC[C@@H]3O2)cs1	none
CCn1c(-c2ccc(S(=O)(=O)N3CCCCC3)cc2)csc1=Nc1ccccc1OC	ST2 inh 61.0%
CCSc1sc(SC#N)cc1SC#N	ST2 inh 47%
CCN(CC)C(=NS(=O)(=O)c1ccc(C)cc1)c1ccc(F)cc1	none
CCN(Cc1ccccc1)C(=O)c1cccn2c(=O)c3cc4ccccc4cc3nc12	none
CCOC(=O)C1C(=O)C=C(c2ccc(OC)cc2)CC1c1ccc(CC)cc1 (stereo not given)	none
CS(=O)(=O)c1ccc(N2CCN(c3ccccc3)CC2)c([N+](=O)[O-])c1	none
O=C(ON1C(=O)c2ccccc2C1=O)c1ccc([N+](=O)[O-])cc1	none
Brc1ccc(CN2CCc3ccccc3C2)o1	none
O=C1CCCC2=C1C(c1ccc(O)cc1)c1c(nc(SCc3ccccc3)[nH]c1=O)N2 (stereo not given)	none
COc1cc(-c2[nH]nc3c2C(c2ccccc2Cl)C(C#N)=C(N)O3)cc(OC)c1OC (stereo not given)	none
O=C(Nc1ccccc1)N[C@H]1CO[C@H]2[C@@H]1OC[C@@H]2Nc1nccc(-c2cccc(F)c2)n1	none
O=C(O)c1ccc(CN2C[C@H](O)C[C@H]2c2nc(-c3ccccn3)no2)cc1	none
O=c1c2cnn(-c3ccc(F)cc3)c2ncn1C/C=C/c1ccccc1	none
COCC(=O)N[C@H]1CCN2C(=O)c3cc(-c4cccc(C)c4C)ccc3NC(=O)[C@@H]2C1	none
O=C(CC[C@@H]1CNC(=O)[C@@H]2C[C@H](NC(=O)Nc3ccsc3)CN12)NCc1cccs1	none
O=C(Nc1ccccc1Br)c1cccc([N+](=O)[O-])c1	none
c1ccc(OCCCN2CCOCC2)cc1	none
Cc1cccc(/C=C2\NC(=O)N(Cc3ccc(Cl)cc3)C2=O)c1	none
COc1ccc(/C=C2\SC(N3CCOCC3)=NC2=O)c(OC)c1	none
O=c1c2sccc2n(Cc2ccccc2)c(=O)n1-c1cc(F)ccc1F	none
COc1ccccc1C1C2CCCC=C2C(C#N)=C(N)C1(C#N)C#N (stereo not given)	none
NC(=O)CCNC(=O)C1=C[C@@H](NC(=O)Cc2cccs2)[C@@H](O)[C@H](O)C1	none
Cc1ccnc(Nc2nc(-c3ccccn3)cs2)c1	none
COc1cccc2c1NC(c1ccc(Br)cc1)C1CC=CC21 (stereo not given)	ST2 inh 33%
O=S(=O)(N=C(OC1CCCCC1)c1ccccc1)c1ccccc1	none
O=C(CSc1nc2c(c(=O)n1-c1ccccc1)SCC2)c1ccccc1	none
CN(Cc1ccccc1)C(=O)c1cc2n(n1)C(C(F)(F)F)CC(c1ccc(Cl)cc1)N2 (stereo not given)	none
CCSc1nc2c(c(=O)[nH]1)C(c1ccc(OC)c(OC)c1)C1=C(CC(C)(C)CC1=O)N2 (stereo not given)	none
CCN(CC)c1ccc2cc(-c3nc4ccccc4s3)c(=O)oc2c1	none
COc1cccc(-c2cc(C(=O)Nc3sc4c(c3C(N)=O)CCCC4)no2)c1	none
O=[N+]([O-])c1ccc(N2CCCC2)cc1NCC1CCCO1 (stereo not given)	ST2 inh 30%

Screening data as filed in PubChem BioAssay.
